Test results from PubChem BioAssay.
Values without a mark were called inactive. No rule for the calls is given here.

What follows are molecules tested against Pantothenate synthetase (Mycobacterium tuberculosis (strain ATCC 25618 / H37Rv)) (UniProt P9WIL5) (assay: Recombinant Mtb pantothenate synthetase (PanC) inhibitors, coupled enzyme, confirmatory (AID 375;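 also: 0% = full reaction with vehicle and 100% = no enzyme background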)). Conditions: coupled enzyme assay; at 10 µM, active compounds read high.
Chain of Pantothenate synthetase (Mycobacterium tuberculosis (strain ATCC 25618 / H37Rv)) (P9WIL5 whole entry, looked up): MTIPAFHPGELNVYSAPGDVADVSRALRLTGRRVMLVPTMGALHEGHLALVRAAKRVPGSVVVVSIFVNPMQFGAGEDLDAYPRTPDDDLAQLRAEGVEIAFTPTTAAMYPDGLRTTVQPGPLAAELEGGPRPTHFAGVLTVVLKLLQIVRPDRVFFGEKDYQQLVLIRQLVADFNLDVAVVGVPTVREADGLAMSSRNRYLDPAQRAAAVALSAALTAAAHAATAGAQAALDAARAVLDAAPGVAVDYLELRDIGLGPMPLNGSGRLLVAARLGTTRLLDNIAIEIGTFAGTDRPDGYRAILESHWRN
Molecule `NS(=O)(=O)c1ccc(C(=O)O)cc1` has an inhibition of 0%. In the case of `COc1cc2[nH]c3c(=O)n(CCN(C(C)C)C(C)C)cnc3c2cc1OC`, the inhibition is reported as 10%. For `N#CCCNCC1(c2ccccc2)CCCC1`, the inhibition was 7%. Molecule `O=C1C(c2ccncc2)=C(O)c2ccccc21` has an inhibition of 0%. `O=C1c2ccccc2C(=O)N1CNc1ccccc1` was tested, and the inhibition was 0%. `CCOC(=O)Cn1c(=N)n(CCOc2cccc(C)c2)c2ccccc21` gave an inhibition of 0%. For `C#CCSc1nc(-c2cccs2)ccc1C#N`, the inhibition was 0%. Molecule `O=C(O)c1cc(-c2ccccc2Cl)n[nH]1` has an inhibition of 2%. Work on `CCC(c1c(C)n(C)n(-c2ccccc2)c1=O)c1c(C)n(C)n(-c2ccccc2)c1=O` yielded an inhibition of 1%. `Cc1nc2sc(C(c3cccs3)N3CCOCC3)c(O)n2n1` (stereo not given) showed an inhibition of 0%. `CCCCOc1ccc(CC(=O)NO)cc1` gave an inhibition of 9%. `O=C(O)C1C2CCC(O2)C1C(=O)Nc1cccc(F)c1` (stereo not given) showed an inhibition of 1%. For `Nc1nc(-c2ccccc2Br)cs1`, the inhibition was 3%. `COc1ccc(-c2nc(N)nc(C)c2Oc2ccccc2Br)c(O)c1` was tested, and the inhibition was 0%. For `[N-]=[N+]=CC(=O)CC(c1ccccc1)N1C(=O)c2ccccc2C1=O` (stereo not given), the inhibition was 0%. With `C=Cn1c(C(=O)O)cc(CC)c1-c1ccccc1` the inhibition was 9%. Molecule `Cc1ccc(-c2noc(C3CCCN(C(=O)c4ccccc4)C3)n2)o1` (stereo not given) has an inhibition of 0%. Molecule `CC(=O)c1cc(F)c(N2CCN(C(=O)Cc3ccccc3)CC2)cc1C` has an inhibition of 0%. For `COc1ccccc1OCCCCNCCO`, the inhibition was 0%. `CCOC(=O)c1sc2nc(NC(=O)C3CCCCC3)sc2c1C` showed an inhibition of 2%. `CCOc1ccc(NC(=O)CSc2nnnn2CC(=O)O)cc1` showed an inhibition of 0%. In the case of `CCCCNC(=O)Nc1ccnn1C1CCCCC1`, the inhibition is reported as 1%. Molecule `NC(=O)SCC(=O)Nc1cccc(Cl)c1` has an inhibition of 1%. In the case of `CCN(CCCNC(=O)CCNC(=O)Cn1ccc2ccccc2c1=O)c1ccccc1`, the inhibition is reported as 1%. Molecule `O=C(CN1C(=O)CCS(=O)(=O)c2ccccc21)NCc1ccc(F)cc1` has an inhibition of 3%. For `O=C1NC(=O)C(c2ccccc2)(c2ccccc2)N1`, the inhibition was 0%. `CCN(CC)CC(=O)Nc1ccc(-c2nc3cc(NC(=O)CN(CC)CC)ccc3o2)cc1` gave an inhibition of 7%. `O=C(NCC1CCCO1)C1CCC(CNS(=O)(=O)c2ccccc2)CC1` (stereo not given) gave an inhibition of 5%. Work on `O=C1CC(N2CCOCC2)C(=O)N1c1ccccc1Cl` (stereo not given) yielded an inhibition of 1%. For `COc1ccccc1C(=O)n1nc(-c2ccc(Cl)cc2)nc1N`, the inhibition was 3%. With `COc1cccc(CNc2nc3nc(C)c(Cl)c(C)n3n2)c1` the inhibition was 12%. For `COC(=O)CCC(=O)Nc1ccc(OC)cc1`, the inhibition was 0%. Work on `Cc1ccc(NC(=O)c2cc(-c3ccc(C)o3)nc3ccccc23)nc1` yielded an inhibition of 0%. `CCc1nnc(NC(=O)c2cccc(C(=O)Nc3nnc(CC)s3)n2)s1` was tested, and the inhibition was 0%. For `COc1ccccc1-n1cnc(N)c1C(C)=O`, the inhibition was 0%. In the case of `C1CCc2nnc(-c3nnc4n3CCCCC4)n2CC1`, the inhibition is reported as 10%. `[O-][n+]1c2ccc3nonc3c2nn1-c1ccccc1Cl` was tested, and the inhibition was 0%. `Cc1cc(C)nc(SCc2ccc3nonc3c2)n1` gave an inhibition of 1%. With `Cc1cc(Br)ccc1NC(=O)CNC(=O)CSc1n[nH]c(N)n1` the inhibition was 6%. `COC(=O)C1C(=O)C2=C(CC1C)NC(=O)CC2c1ccccc1` (stereo not given) gave an inhibition of 0%.
